{
  "source": "paper PMC4336329",
  "about": "(PLoS ONE, 2015)",
  "note": "In all, about 310,000 compounds went through this assay and about 14,000 (4.5%) showed an effect of 50% or more. Effects have a minus sign here. This excerpt belongs to a sample that is enriched for strong results.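 Also: peak tail current of the secondary pulse compared with the same well before compound.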",
  "data": [
    {"molecular_target": "human ether-à-go-go-related gene (hERG) potassium channel (human, UniProt Q12809)", "sequence (Q12809 whole entry, looked up)": "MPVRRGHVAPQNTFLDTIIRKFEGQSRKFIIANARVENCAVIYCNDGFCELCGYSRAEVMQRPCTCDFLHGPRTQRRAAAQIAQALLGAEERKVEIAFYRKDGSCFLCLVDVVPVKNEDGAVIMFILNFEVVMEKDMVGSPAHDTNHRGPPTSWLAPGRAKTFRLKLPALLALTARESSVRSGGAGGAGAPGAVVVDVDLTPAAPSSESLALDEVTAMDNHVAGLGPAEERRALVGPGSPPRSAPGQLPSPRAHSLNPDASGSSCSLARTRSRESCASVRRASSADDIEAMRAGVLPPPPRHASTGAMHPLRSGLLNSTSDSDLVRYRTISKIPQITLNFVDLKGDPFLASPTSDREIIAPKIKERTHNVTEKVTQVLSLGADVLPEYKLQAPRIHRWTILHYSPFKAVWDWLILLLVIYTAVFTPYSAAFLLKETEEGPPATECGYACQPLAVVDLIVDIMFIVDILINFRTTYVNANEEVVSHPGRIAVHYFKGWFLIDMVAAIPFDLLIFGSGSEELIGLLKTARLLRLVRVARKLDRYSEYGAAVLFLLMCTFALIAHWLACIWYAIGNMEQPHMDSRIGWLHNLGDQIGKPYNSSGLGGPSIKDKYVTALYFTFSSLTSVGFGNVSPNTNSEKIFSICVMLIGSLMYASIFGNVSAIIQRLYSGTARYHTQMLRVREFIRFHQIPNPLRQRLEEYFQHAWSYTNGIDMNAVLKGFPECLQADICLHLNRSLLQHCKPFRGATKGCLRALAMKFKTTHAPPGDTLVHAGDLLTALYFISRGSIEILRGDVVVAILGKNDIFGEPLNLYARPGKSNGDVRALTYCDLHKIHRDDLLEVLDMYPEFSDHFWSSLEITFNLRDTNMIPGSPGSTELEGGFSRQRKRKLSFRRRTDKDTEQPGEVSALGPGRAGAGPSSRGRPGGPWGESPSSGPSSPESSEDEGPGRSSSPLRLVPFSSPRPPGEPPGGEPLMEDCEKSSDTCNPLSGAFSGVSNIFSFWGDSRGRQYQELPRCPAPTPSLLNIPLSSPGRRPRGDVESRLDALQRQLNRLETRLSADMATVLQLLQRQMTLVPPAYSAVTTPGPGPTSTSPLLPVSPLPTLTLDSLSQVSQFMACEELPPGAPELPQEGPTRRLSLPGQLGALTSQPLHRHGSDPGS", "test": "primary screen, population patch clamp on CHO cells stably expressing hERG; higher = less effect of the substance", "units": {"hERG current change (%, negative = inhibition) at 10uM": "%"}, "values": [
      {"smiles": "CCOC(=O)C1CCN(C(=O)Nc2ccc3c(c2)nc(C)n3C)CC1", "hERG current change (%, negative = inhibition) at 10uM": 0.694},
      {"smiles": "COc1ccc(-n2nnnc2SCc2nc3ccccc3s2)cc1", "hERG current change (%, negative = inhibition) at 10uM": -5.94},
      {"smiles": "CCN(CC)S(=O)(=O)c1ccc2c(c1)nc(SCC(N)=O)n2-c1ccc(OC)cc1", "hERG current change (%, negative = inhibition) at 10uM": -77.7},
      {"smiles": "COc1cc(OC)cc(-c2n[nH]c(=S)n2-c2ccc3c(c2)OCO3)c1", "hERG current change (%, negative = inhibition) at 10uM": 15.4},
      {"smiles": "COc1ccccc1Nc1nc(N)nc(CN2CC(C)CC(C)C2)n1", "note": "(centres unmarked)", "hERG current change (%, negative = inhibition) at 10uM": -73.8},
      {"smiles": "COc1ccc(/C(N)=N/OC(=O)/C=C/c2ccccc2)cc1", "hERG current change (%, negative = inhibition) at 10uM": -37.2},
      {"smiles": "COc1ccc(C(Sc2ccccc2)c2ccccc2)cc1OC", "note": "(centres unmarked)", "hERG current change (%, negative = inhibition) at 10uM": 7.26},
      {"smiles": "CCCc1[nH]nc2c1C(c1ccsc1)C(C#N)=C(N)O2", "note": "(centres unmarked)", "hERG current change (%, negative = inhibition) at 10uM": -7.53},
      {"smiles": "N#C/C=C(/N)c1ccc(Br)cc1", "hERG current change (%, negative = inhibition) at 10uM": 7.26},
      {"smiles": "COc1ccc(-c2nnc3ccc(SCC(=O)NCc4ccco4)nn23)cc1OC", "hERG current change (%, negative = inhibition) at 10uM": -28.3},
      {"smiles": "CSc1ccc(CN2CCN(C(=O)COc3cccc(C)c3)CC2)cc1", "hERG current change (%, negative = inhibition) at 10uM": -50.3},
      {"smiles": "CCc1ccc2nc(N(CCCN(C)C)C(=O)c3ccc(S(=O)(=O)N4CCc5ccccc5C4)cc3)sc2c1.Cl", "hERG current change (%, negative = inhibition) at 10uM": -7.91},
      {"smiles": "c1cncc(-c2nc(-c3ccc4c(c3)OCCO4)cs2)c1", "hERG current change (%, negative = inhibition) at 10uM": -4.72},
      {"smiles": "CCOc1ccc(CNc2ccc3c(c2)ncn3C)cc1", "hERG current change (%, negative = inhibition) at 10uM": -46.6},
      {"smiles": "Cc1c(CCOC(=O)c2cc([N+](=O)[O-])cc([N+](=O)[O-])c2)sc[n+]1CC(=O)c1ccc(Br)cc1.[Br-]", "hERG current change (%, negative = inhibition) at 10uM": -40.7},
      {"smiles": "Cc1nn(-c2cc(Cl)ccc2Cl)c(C)c1C(=O)O", "hERG current change (%, negative = inhibition) at 10uM": 13.2},
      {"smiles": "Cc1ccccc1OC1CCN(C(=O)C2CCC(=O)N(C3CCCC3)C2)CC1", "note": "(centres unmarked)", "hERG current change (%, negative = inhibition) at 10uM": 3.16},
      {"smiles": "COc1ccc(CNC(=O)c2cc3c(=O)n4cccc(C)c4nc3n(CC3CCCO3)c2=N)cc1", "note": "(centres unmarked)", "hERG current change (%, negative = inhibition) at 10uM": -77.2},
      {"smiles": "N#Cc1c(NC(=O)CSc2nc(-c3ccco3)cc(C(F)(F)F)n2)sc2c1CCCC2", "hERG current change (%, negative = inhibition) at 10uM": 12.3},
      {"smiles": "COc1ccc(CCNC(=O)/C(C#N)=C/c2ccc(OCC(=O)NCC3CCCO3)cc2)cc1OC", "note": "(centres unmarked)", "hERG current change (%, negative = inhibition) at 10uM": 11.7},
      {"smiles": "Cc1ccc(NC(=S)NC2CC3CCC(C2)N3Cc2ccco2)cc1C", "note": "(centres unmarked)", "hERG current change (%, negative = inhibition) at 10uM": -36.1},
      {"smiles": "CCOc1ccc(-c2cc(N)n(S(=O)(=O)c3ccc(OC)cc3)n2)cc1", "hERG current change (%, negative = inhibition) at 10uM": 10.7},
      {"smiles": "Cc1cc(N)c2ccccc2n1", "hERG current change (%, negative = inhibition) at 10uM": 7.4},
      {"smiles": "O=C(c1ccc(COc2ccc3c(c2)CCC3)o1)N1CCN(c2ccccc2)CC1", "hERG current change (%, negative = inhibition) at 10uM": 15.5},
      {"smiles": "Cc1cccc(CN2CCC(CNC(=O)C3CCCN(S(=O)(=O)c4cnc[nH]4)C3)CC2)c1", "note": "(centres unmarked)", "hERG current change (%, negative = inhibition) at 10uM": -1.13},
      {"smiles": "O=[N+]([O-])c1cc(/C=N\\Nc2ccccn2)ccc1Cl", "hERG current change (%, negative = inhibition) at 10uM": 18.4}
    ]}
  ]
}
